This is part of a sample that, as a whole, favours compounds with a hit. Of some 83,000 tested, about 20% had one in any assay.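 Growth was measured after 48 h exposure to one concentration of compound in 96-well plates. Values under 10 count as active.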 The source made the active and inactive calls.

Growth data for 40 compounds are collected here from PubChem BioAssay (NCI).

This experiment has as its system HL-60(TB) leukemia. As to the kind of experiment: NCI-60 one-dose screen, 48 h (100 = growth as untreated, 0 = no growth, -100 = all killed). As to conditions: 10 µM unless noted.
As for `Cc1cc(C(=O)c2ccccc2)cc(C)c1O`, the growth is 31.3% (inactive).

Turning to `CCc1ccc(-c2ccc(COc3ccc(CC4SC(=O)NC4=O)cc3)cc2)cc1` (stereo not given), the growth is 88.1% (inactive). As to `O=S(=O)(O)c1ccc(F)cc1`, the growth is 93.8% (inactive).

With `Cc1ccc2oc(=O)cc(-c3sc(N4CCCCC4)nc3-c3ccccc3)c2c1`, the growth is 95% (inactive). The value for `CCCOc1cc2ccccc2cc1C(=O)Nc1nc(N)c2c(ccc3nccc32)[nH]1` was -56.3% (active); that for `O=c1c2cc(F)ccc2sc2c(NCCCN3CCCC3)nc3ccccc3c12` was 13.9% (inactive); that for `COc1ccc(-c2[nH]ncc2-c2cc3c(c(OC)c2)OCC(=O)N3)cc1` was 11.3% (inactive). The value for `COC(=O)c1ccccc1N(C)C` was 87.6% (inactive); that for `CCCCNC(=O)NS(=O)(=O)c1ccc(N2N=C(c3ccc(C)cc3C)CC2c2ccc(N(C)C)cc2)cc1` (stereo not given) was 14.4% (inactive); that for `O=c1ccn(C2CCCO2)c(=O)[nH]1` (stereo not given) was 111% (inactive). For `O=S(=O)(O)c1cccnc1`, the growth was 61.8% (inactive). Regarding `CC(C)(C)C(CCc1ccc(Cl)cc1)N1CCN(C2CCCCC2)CC1` (stereo not given), the growth was 48.2% (inactive). Take `Cc1cc(N)ccc1-c1ccc(N)cc1C`: the growth is 84.6% (inactive). The value for `CCN1C(=O)N(CC)C2C1NN=c1s/c(=C\c3ccc(F)cc3)c(=O)n12` (stereo not given) was -47% (active); that for `CC1(c2ccccc2)NC(=O)N(NC(=O)CSc2nc(-c3cccs3)nc3ccccc23)C1=O` (stereo not given) was 91.6% (inactive). Turning to `CCCc1cc2c(cc1Br)OCO2`, the growth was 103% (inactive). The value for `O=C(Cn1cc(CSc2nc3ccccc3o2)nn1)Nc1ccc(F)cc1F` was 102% (inactive); that for `CCN(CC)CCSc1c2ccc(Cl)cc2nc2ccc(OC)cc12` was 68.8% (inactive); that for `COc1ccc(Cn2cc(C(=O)N=Nc3c(O)[nH]c4c(C)cccc34)nn2)cc1` was 78.9% (inactive). `COc1ccc2sc(N(Cc3cccnc3)C(=O)c3ccc(C#N)cc3)nc2c1`: the growth is 63.4% (inactive). Next, `Nc1c(C(=O)Nc2cccc3ncccc23)sc2nc3c(cc12)C(=O)CCC3`: 32.8% (inactive); `CC(C)=CC(=O)C1C(=O)c2ccccc2C1=O`: 120% (inactive); `COc1cc2cn3c4ccc(O)cc4nc(N)c3c2cc1OC`: 24.5% (inactive). Take `O=C(N/N=C/c1ccccc1Cl)c1ccccc1Nc1ccnc(C(F)(F)F)c1`: the growth was -20.1% (active). Turning to `CC1(C)CC(O)CCCCCCOc2c(CN)cccc2NC(=O)c2nc(cnc2N)-c2ccc(cc2)S1(=O)=O` (stereo not given), the growth was -49.3% (active).

Turning to `Clc1ccc(/C=C/c2cc(N3CCOCC3)c3cc(Cl)c(Cl)cc3n2)cc1`, the growth is -16.3% (active).

As for `COc1ccc2c(c1)c(-c1nc(-c3c[nH]c4ncccc34)cs1)cn2CCN`, the growth is 41.2% (inactive). `COc1ccc(-n2nc(C(=O)NCC(=O)O)nc2-c2ccccc2)cc1`: the growth was 96.3% (inactive).

As to `COc1cc(OC)c(/C=C/c2cc[n+](C)c3ccccc23)c(OC)c1`, the growth was -25.6% (active).

With `Cc1ccc(S(=O)(=O)N2CCC(C(=O)Nc3ccc(F)cc3F)CC2)cc1`, the growth is 88.2% (inactive).

In the case of `COCCOc1cc2ncnc(N3CCN(S(=O)(=O)c4ccccc4Cl)CC3)c2cc1OCCOC`, the growth is 56% (inactive). With `CC1=C2[C@@H](CC1)[C@]1(C)O[C@@](C(C)C)(C[C@H]1OC(=O)CO)[C@H]2OC(=O)CCCc1ccccc1`, the growth is 1.28% (active). For the compound `Nc1ncnc2[nH]ncc12`, the growth was 3.02% (active).

As for `COc1ccc(C(=O)CSc2nnc(-c3cc(-c4ccccc4)nc4ccccc34)o2)cc1`, the growth was 111% (inactive). Consider `N#Cc1c(-c2ccc(Cl)cc2)nc(NN=Cc2cccc(Cl)c2)nc1N1CCOCC1`, for which the growth was 71.5% (inactive). Next, `CC(O)CCC(C)[N+](=O)[O-]` (stereo not given): 96.9% (inactive); `COc1cc(C(=O)c2c(-c3ccccc3)oc3c(OC)cccc23)cc(OC)c1O`: 3.31% (active). Next, `COc1cccc(/C=N\Nc2ccc([N+](=O)[O-])cn2)c1O`: 57.5% (inactive). Next, `COc1cccc(-c2nc(-c3ccc(N)cc3)co2)c1`: 52.9% (inactive); `Cc1ccc2[nH]c(=O)c3c(c2c1)Oc1ncn2nc(-c4ccco4)nc2c1C3c1ccc(Cl)cc1` (stereo not given): 96.8% (inactive).
